The source made the active and inactive calls.
Assays:
[1] = binders of probe aFSTL3 on microarray, primary screen, stem cell growth factor project, biochemical, small-molecule microarray, fluorescence 635/667 (AID 1064); conditions: higher = more signal;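 also: measures binding of the biotinylated anti-FSTL3 antibody to printed compounds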
[2] = binders from COS7 lysate, DM2A8 probe, primary screen, torsin A project, cell lysate, small-molecule microarray, fluorescence 635/667 (AID 1065); conditions: higher = more signal, COS7 lysate expressing mutant human TOR1A
[3] = binders of probe aFGF2 on microarray, primary screen, stem cell growth factor project, biochemical, small-molecule microarray, fluorescence 635/667 (AID 1067); conditions: higher = more signal;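 also: measures binding of biotinylated aFGF2 protein to printed compounds on slides; z-score merges feature fluorescence and signal-to-noise across triplicate slides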
[4] = binders of probe aFGF10 on microarray, primary screen, stem cell growth factor project, biochemical, small-molecule microarray, fluorescence 635/667 (AID 1071); conditions: higher = more signal;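 also: score merges 667 nm spot intensity and signal to noise from triplicate slides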
[5] = molecular target: Neurogenic locus notch homolog protein 2 (Homo sapiens) (UniProt Q04721); test: Notch2 binders on small-molecule microarrays, primary screen, biochemical, small-molecule microarray, 635 nm fluorescence, stem cell growth factors (AID 1073); conditions: Notch2 binding, higher = more signal
[6] = molecular target: Pro-neuregulin-1, membrane-bound isoform (Homo sapiens) (UniProt Q02297); test: NRG1 binders on small-molecule microarrays, primary screen, psychiatric disease protein project, biochemical, small-molecule microarray, fluorescence 635/667 (AID 1075); conditions: NRG1 binding, 635 nm fluorescence, higher = more signal;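 also: score combines 667 nm spot fluorescence with signal to noise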
[7] = tested on: Neuregulin-1 EGF-like domain; test: binders of neuregulin-1 EGF-like domain, primary screen, biochemical, small-molecule microarray, 635 nm fluorescence (AID 1081); conditions: small-molecule microarray binding, higher = more signal;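 also: binding of the protein to compounds printed on small-molecule microarray slides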
[8] = FRG1 promoter luciferase signal modulators, primary screen, FRG1 inhibition for FSHD, cell-based, C2C12 myotubes, firefly/Renilla luciferase, luminescence (AID 1084); conditions: higher = more signal, called active from +8 up or from −8 down
[9] = binders of probe aFST on microarray, primary screen, stem cell growth factor project, biochemical, small-molecule microarray, fluorescence 635/667 (AID 1086); conditions: higher = more signal;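 also: score merges 667 nm fluorescence with signal-to-noise of each printed compound spot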
[10] = binders of probe aHhip on microarray, primary screen, stem cell growth factor project, biochemical, small-molecule microarray, fluorescence 635/667 (AID 1087); conditions: higher = more signal;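 also: score merges spot fluorescence at 667nm with spot signal to noise ratio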
[11] = tested on: PRMT1 (protein arginine N-methyltransferase 1); test: PRMT1 binders on small-molecule microarrays, primary screen, biochemical, small-molecule microarray, 635 nm fluorescence (AID 1088); conditions: small-molecule microarray binding, higher = more signal;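 also: binding of Prmt1 protein to compounds spotted on small-molecule microarray slides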
[12] = yeast growth modulation, basal conditions, primary screen, YJM789 clinical isolate, OD600, 24 h (AID 1089);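 also: growth of clinical yeast isolate S. cerevisiae YJM 789 seeded 1000 cells per well; test concentration not given here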; conditions: S. cerevisiae YJM789 growth, higher = more signal, called active from +8 up or from −8 down
[13] = fission yeast growth modulation, primary screen, strain 972, OD600, 24 h, no modulator (AID 1090);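 also: basal condition with compound alone and no growth modifier present; test concentration not given here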; conditions: S. pombe 972 growth, higher = more signal, called active from +8 up or from −8 down
[14] = S. cerevisiae growth modulation with rapamycin, primary screen, strain BY4716, OD600, 96 h (AID 1091); conditions: higher = more signal, called active from +8 up or from −8 down; also: test concentration not given here
[15] = molecular target: Torsin-1A-interacting protein 2 (Homo sapiens) (UniProt Q8NFQ8); test: LULL1 binders on small-molecule microarray, primary screen, cell lysate, human LULL1 lysate, 635/667 nm fluorescence (AID 1092); conditions: hLULL1 lysate binding, 635 nm fluorescence, higher = more signal;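 also: probe is lysate of COS7 cells overexpressing human LULL1; score merges per-feature 667 nm fluorescence with signal-to-noise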
[16] = E. coli growth modulation, two-sided OD650, primary screen, E. coli filamentation project, strain DRC41, 24 h (AID 1093); conditions: OD650, 24 h, higher = more signal, called active from +8 up or from −8 down;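 also: MC1000 strain lacking acrAB efflux and sulA so SOS filamentation is blocked; test concentration not given here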
[17] = small-molecule microarray binders of probe aLefty2, primary screen, biochemical, biotinylated probe, 635/667 nm fluorescence (AID 1094); conditions: higher = more signal;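 also: score merges spot fluorescence near 667 nm with spot signal-to-noise ratio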
[18] = tested on: Noggin (protein binding on small-molecule microarray); test: Noggin binders on small-molecule microarray, primary screen, biochemical, 635/667 nm fluorescence (AID 1095); conditions: 635 nm fluorescence, higher = more signal;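 also: score merges 667 nm feature fluorescence with signal to noise over triplicate slides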
[19] = molecular target: Neurogenic locus notch homolog protein 3 (Homo sapiens) (UniProt Q9UM47); test: NOTCH3 binders on small-molecule microarray, primary screen, biochemical, 635/667 nm fluorescence (AID 1096); conditions: NOTCH3 binding, 635 nm fluorescence, higher = more signal
[20] = small-molecule microarray binders of probe aEGFR, primary screen, biochemical, biotinylated probe, 635/667 nm fluorescence (AID 1097); conditions: higher = more signal;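 also: probe is a biotinylated anti-EGFR antibody binding compounds printed on slides; score combines fluorescence near 667 nm and signal to noise of each spot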

Pro-neuregulin-1, membrane-bound isoform (Homo sapiens), sequence (Q02297 whole entry, looked up, the tested form may be a part, canonical isoform): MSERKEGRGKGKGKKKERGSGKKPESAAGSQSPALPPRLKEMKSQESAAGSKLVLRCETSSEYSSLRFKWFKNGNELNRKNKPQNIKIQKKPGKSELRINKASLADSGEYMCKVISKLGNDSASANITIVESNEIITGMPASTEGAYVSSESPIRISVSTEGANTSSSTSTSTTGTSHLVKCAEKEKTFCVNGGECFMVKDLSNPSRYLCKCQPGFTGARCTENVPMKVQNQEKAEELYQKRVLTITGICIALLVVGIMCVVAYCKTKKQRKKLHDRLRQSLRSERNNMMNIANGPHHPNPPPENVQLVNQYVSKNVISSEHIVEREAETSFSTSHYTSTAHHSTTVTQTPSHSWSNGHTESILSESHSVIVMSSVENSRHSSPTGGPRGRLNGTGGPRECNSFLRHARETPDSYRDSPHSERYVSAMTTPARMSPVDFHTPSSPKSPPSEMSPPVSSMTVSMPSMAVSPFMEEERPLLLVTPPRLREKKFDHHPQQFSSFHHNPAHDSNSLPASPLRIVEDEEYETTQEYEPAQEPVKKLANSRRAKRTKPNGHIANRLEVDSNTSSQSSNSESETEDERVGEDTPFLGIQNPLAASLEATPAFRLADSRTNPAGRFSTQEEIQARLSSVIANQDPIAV
Torsin-1A-interacting protein 2 (Homo sapiens), sequence (Q8NFQ8 whole entry, looked up): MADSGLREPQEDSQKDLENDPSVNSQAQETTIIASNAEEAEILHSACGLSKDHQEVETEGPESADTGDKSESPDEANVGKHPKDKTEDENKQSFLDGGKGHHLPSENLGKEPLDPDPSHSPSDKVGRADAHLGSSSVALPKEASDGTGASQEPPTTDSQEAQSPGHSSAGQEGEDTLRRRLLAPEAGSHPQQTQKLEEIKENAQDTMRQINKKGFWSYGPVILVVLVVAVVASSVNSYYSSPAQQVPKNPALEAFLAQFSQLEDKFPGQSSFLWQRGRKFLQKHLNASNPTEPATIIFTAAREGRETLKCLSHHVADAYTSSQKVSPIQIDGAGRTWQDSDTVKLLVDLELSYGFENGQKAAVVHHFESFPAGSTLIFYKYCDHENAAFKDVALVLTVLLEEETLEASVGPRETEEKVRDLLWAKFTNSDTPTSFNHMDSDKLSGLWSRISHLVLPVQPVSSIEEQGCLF
Neurogenic locus notch homolog protein 2 (Homo sapiens), sequence (Q04721 whole entry, looked up, canonical isoform): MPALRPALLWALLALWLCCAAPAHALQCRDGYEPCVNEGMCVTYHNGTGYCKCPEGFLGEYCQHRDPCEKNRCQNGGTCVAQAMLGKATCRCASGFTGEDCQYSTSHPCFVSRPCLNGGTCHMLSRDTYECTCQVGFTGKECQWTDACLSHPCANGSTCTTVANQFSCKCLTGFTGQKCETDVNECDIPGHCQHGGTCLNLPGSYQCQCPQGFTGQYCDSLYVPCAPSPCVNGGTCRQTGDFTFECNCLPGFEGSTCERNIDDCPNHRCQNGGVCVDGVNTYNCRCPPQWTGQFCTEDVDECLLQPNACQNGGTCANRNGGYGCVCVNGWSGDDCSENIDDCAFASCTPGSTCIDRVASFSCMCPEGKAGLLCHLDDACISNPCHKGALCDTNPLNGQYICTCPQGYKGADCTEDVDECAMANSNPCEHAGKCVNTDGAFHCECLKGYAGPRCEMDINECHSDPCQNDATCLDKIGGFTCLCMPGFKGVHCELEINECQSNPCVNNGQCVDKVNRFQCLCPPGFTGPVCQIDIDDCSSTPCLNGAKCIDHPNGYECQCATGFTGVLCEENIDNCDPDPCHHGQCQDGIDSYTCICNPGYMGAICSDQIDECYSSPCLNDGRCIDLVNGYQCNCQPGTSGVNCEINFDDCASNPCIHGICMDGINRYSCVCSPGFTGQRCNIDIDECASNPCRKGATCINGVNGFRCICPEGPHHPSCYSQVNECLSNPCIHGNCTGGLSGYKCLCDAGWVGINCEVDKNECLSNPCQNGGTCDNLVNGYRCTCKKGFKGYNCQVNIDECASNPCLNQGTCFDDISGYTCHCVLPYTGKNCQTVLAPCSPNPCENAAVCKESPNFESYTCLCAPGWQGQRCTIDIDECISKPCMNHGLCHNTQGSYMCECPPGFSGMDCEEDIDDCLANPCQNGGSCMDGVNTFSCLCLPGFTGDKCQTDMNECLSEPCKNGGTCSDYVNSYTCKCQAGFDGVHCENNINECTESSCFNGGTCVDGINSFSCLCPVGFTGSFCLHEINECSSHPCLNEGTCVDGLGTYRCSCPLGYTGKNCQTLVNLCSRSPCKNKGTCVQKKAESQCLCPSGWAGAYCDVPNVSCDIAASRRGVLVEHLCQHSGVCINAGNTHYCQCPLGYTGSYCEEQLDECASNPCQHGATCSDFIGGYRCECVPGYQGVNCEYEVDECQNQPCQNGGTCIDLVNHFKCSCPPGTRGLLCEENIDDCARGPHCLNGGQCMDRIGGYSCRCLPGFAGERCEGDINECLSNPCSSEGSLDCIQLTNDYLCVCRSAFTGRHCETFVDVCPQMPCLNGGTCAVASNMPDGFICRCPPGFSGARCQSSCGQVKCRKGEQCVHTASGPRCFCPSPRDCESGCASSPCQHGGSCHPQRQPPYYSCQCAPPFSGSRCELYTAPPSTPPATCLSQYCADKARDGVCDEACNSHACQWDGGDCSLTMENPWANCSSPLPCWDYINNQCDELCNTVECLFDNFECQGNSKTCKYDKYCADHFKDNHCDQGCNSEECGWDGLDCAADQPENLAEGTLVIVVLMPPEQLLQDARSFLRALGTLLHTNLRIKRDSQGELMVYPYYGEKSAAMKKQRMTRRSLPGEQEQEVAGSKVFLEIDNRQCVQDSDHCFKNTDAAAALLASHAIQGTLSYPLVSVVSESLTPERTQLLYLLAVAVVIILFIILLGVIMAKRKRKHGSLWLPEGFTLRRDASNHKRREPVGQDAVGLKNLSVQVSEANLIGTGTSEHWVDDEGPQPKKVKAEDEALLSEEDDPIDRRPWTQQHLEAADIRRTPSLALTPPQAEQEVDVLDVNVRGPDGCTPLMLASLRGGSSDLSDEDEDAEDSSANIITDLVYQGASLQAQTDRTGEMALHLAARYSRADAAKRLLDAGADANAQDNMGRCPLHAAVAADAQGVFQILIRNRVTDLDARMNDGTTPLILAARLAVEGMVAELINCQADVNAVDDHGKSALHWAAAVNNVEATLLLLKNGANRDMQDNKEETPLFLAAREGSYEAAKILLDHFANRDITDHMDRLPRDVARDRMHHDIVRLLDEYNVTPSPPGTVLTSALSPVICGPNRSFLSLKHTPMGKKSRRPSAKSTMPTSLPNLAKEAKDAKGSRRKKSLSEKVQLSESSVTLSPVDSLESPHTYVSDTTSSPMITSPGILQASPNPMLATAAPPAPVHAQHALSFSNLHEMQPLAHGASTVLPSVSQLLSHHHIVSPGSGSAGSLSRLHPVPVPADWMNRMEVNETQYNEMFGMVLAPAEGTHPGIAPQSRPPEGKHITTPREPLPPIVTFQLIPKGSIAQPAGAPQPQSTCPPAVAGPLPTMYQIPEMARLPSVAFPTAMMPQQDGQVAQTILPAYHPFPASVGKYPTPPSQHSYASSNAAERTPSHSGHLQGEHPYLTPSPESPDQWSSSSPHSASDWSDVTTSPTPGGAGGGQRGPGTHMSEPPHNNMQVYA

Structure (SMILES)	composite z-score [1]	composite z-score [2]	composite z-score [3]	composite z-score [4]	composite z-score [5]	composite z-score [6]	composite z-score [7]	z-score [8]	composite z-score [9]	composite z-score [10]	composite z-score [11]	z-score [12]	z-score [13]	z-score [14]	composite z-score [15]	z-score [16]	composite z-score [17]	composite z-score [18]	composite z-score [19]	composite z-score [20]
COc1ccc(C(O)C2C=CC3C(=O)N(c4ccccc4)C(=O)C3N2Nc2ccc(C(C)C)cc2)c2ccccc12 (stereo not given)	-0.0766	0.309	0.0442	0.7	1.59	1.49	1.16	-1.31 (inactive)	1.83	-0.148	1.56	0.254 (inactive)	0.227 (inactive)	-0.519 (inactive)	3.61	-1.08 (inactive)	0.204	0.0754	1.07	-0.0019
CC(C)C(=C=CC[C@H](O)c1cccc(OCCO)c1)CCO	-0.068	1.33	-0.0937	-0.194	-0.379	-0.356	-0.403	0.163 (inactive)	-0.045	-0.287	0.801	-1.16 (inactive)	-0.538 (inactive)	-1.42 (inactive)	0.228	0.537 (inactive)	-0.285	0.683	0.234	-0.165
CC(C)C[C@@H]1NC(=O)CNC(=O)[C@@]23C(=O)N[C@@H](Cc4ccccc4)C2[C@H](C)[C@@]2(C)O[C@H]2C3/C=C/C/C=C\CNC1=O (stereo not given in full)	-0.454	0.109	-0.087	0.68	0.429	0.345	0.919	1.4 (inactive)	0.0427	-0.171	1.31	-0.536 (inactive)	-0.26 (inactive)	-0.0716 (inactive)	2.72	-0.461 (inactive)	-0.159	0.363	1.01	-0.0828
O=C1C2C=CC(C(O)c3ccco3)N(Nc3ccccc3)C2C(=O)N1c1ccccc1 (stereo not given)	0.76	-0.79	-0.0767	-0.216	-0.331	0.944	1.08	0.64 (inactive)	0.225	-0.134	-0.182	0.928 (inactive)	0.0851 (inactive)	0.662 (inactive)	1.13	-0.353 (inactive)	-0.147	-0.569	0.504	-0.192
COC(=O)C1=CC(CCCO)=CC(c2ccc(CN3CCCC3)cc2)N(Cc2cc3c(cc2Br)OCO3)C=C1C(=O)OC (stereo not given)	0.942	1.66	0.19	1.26	1.61	2.4	1.18	0.046 (inactive)	1.97	0.0605	1.57	-0.622 (inactive)	-1.23 (inactive)	-0.371 (inactive)	3.5	-0.327 (inactive)	0.639	0.719	1.01	0.481
CN1C(=O)C2C=CC(C(O)c3ccc(F)cc3)N(NC(=O)OC(C)(C)C)C2C1=O (stereo not given)	-0.179	-0.598	0.0505	0.257	1	1.68	1.38	0.186 (inactive)	0.734	-0.0464	0.219	1.19 (inactive)	2.11 (inactive)	1.71 (inactive)	3.28	-1.31 (inactive)	-0.0154	-0.205	0.816	-0.0531
CC(C)C[C@@H]1NC(=O)[C@@]23C(=O)N[C@@H](Cc4ccccc4)C2[C@H](C)[C@@]2(C)O[C@H]2C3/C=C/C/C=C\CNC(=O)[C@@H](C)NC1=O (stereo not given in full)	-0.296	0.183	-0.0963	0.392	-0.211	1.1	-0.483	0.677 (inactive)	-0.414	-0.12	0.5	-0.939 (inactive)	-1.17 (inactive)	-1.35 (inactive)	-0.408	0.624 (inactive)	-0.178	0.33	0.195	-0.131
CN(C)C(=O)[C@@]1(Cc2ccccc2)COC(c2ccc(OCCCO)cc2)=N1	0.862	-0.111	0.0412	-0.055	-0.266	1.81	0.61	-0.698 (inactive)	-0.341	0.217	0.243	-0.0054 (inactive)	-4.61 (inactive)	-1.59 (inactive)	2.87	1.31 (inactive)	0.137	-0.955	-0.451	0.0005
C=C(COC)/C(=C/C[C@@H](OC(C)=O)c1ccc(CO)o1)c1cc(C(=O)OC)ccc1OC	-0.22	0.707	-0.111	0.851	-0.378	1.46	1.3	0.435 (inactive)	-0.179	-0.0994	1.02	0.932 (inactive)	0.369 (inactive)	0.264 (inactive)	1.81	0.0184 (inactive)	-0.166	1.07	0.711	-0.0828
Cc1cccc([C@H]2C[C@H]3C(I)=C[C@@H]2C(=O)[C@]32CO2)c1	0.165	0.0974	-0.128	-0.152	-0.714	-0.507	-0.38	2.56 (inactive)	-0.0256	-0.236	-0.614	-2.5 (inactive)	-20.2 (active)	-2.15 (inactive)	-0.842	-0.2 (inactive)	0.0735	0.461	-0.0085	-0.108

Reference: PubChem BioAssay
